Source: PubChem
Lassa entry inh: inhibitors of Lassa virus binding or cell entry | Lassa virus pseudotype entry inhibition, cell reporter | Potency, µM (series often up to 37.9 µM), without a hit: at the highest dose activity change, negative = inhibition, most hits filed as inhibitors | actives 1.2% (n = 300,000); calls by dose curve; tested in HEK293 cells; further: potency means the concentration at half of the fitted maximal effect; nearly all actives have a fitted effect of over 50% in size
HCMV inh: inhibitors of human cytomegalovirus | HFF cells, HCMV-luciferase reporter, 72 h; stronger effect = lower value | activity change, negative = inhibition, % at 57.5 µM | actives 4.5% (n = 410,000) | AID 1259415; in the data active means activity change below about -60%; inconclusive means no clear call, values can overlap the other calls; inactive means above about -39%
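Steps: HFFs plated, 16 h 37C; compounds added; HCMV-luciferase added to MOI 1 PFU/cell; 72 h 37C; OneGlo reagent, 5 min room temperature; luminescence read, normalized to controls.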
Marburg entry inh: blocks Marburg virus binding to or entry into cells; Marburg virus pseudotyped entry inhibition, cell reporter; Potency, µM (top dose mostly 37.8 µM), without a hit: at the top dose activity change, negative = inhibition, actives largely listed as inhibitors; actives 1.8% (n = 300,000); AID 540276; calls by dose curve; tested in HEK293 cells; further: potency means the concentration at half of the fitted maximal effect
FMDV antiviral: foot and mouth disease virus antiviral activity; FMDV antiviral cell-based qHTS; Potency, µM (series often up to 57.9 µM), inactives show at the highest dose activity change, negative = inhibition, hits mostly inhibitors; actives 1.2% (n = 410,000); calls by dose curve; tested in HEK293T cells; further: read-out not given here; potency means the concentration at half of the fitted maximal effect; nearly all actives have a fitted effect of over 45% in size
The depositor's hits bear a star; [ ] = dose if it differs, or a comment. Compounds with a hit are over-represented: about 6.2% of the library has one in this group of screens. On the % scale 0 is the no-effect control and ±100 the full control effect.

For CC(C)c1nc(N2CCN(C(=O)c3ccco3)CC2)c2c3c(sc2n1)CCCC3 the results were Lassa entry inh inconclusive, HCMV inh -9 and Marburg entry inh 18µM*.
CNC(=O)c1sc(N2N=C3/C(=C\c4ccccc4)CCCC3C2c2ccccc2)nc1C (stereo not given) was read as Lassa entry inh inconclusive, HCMV inh -28, Marburg entry inh inconclusive and FMDV antiviral 32µM*.
For O=C(NCc1ccccn1)c1ccc(OC2CCN(Cc3ccc(CO)o3)CC2)cc1 the results were Lassa entry inh 18%, HCMV inh 33, Marburg entry inh -9% and FMDV antiviral -15%.
Screening Cc1ccc(O)c(NC(=O)CCS(=O)(=O)c2nc(-c3cccs3)cc(C(F)(F)F)n2)c1 returned Lassa entry inh inconclusive, HCMV inh -100*, Marburg entry inh -23%[46.1 µM] and FMDV antiviral inconclusive.
Screening CN1CCN(S(=O)(=O)c2ccc3c(c2)OCCO3)CC1 returned Lassa entry inh inconclusive, HCMV inh 36, Marburg entry inh 13% and FMDV antiviral -19%.
Screening CCOC(=O)N1CCN(c2ncc3c(n2)CC(c2ccc(Cl)cc2)CC3=O)CC1 (stereo not given) returned Lassa entry inh inconclusive, HCMV inh -103*, Marburg entry inh -6%[46.1 µM] and FMDV antiviral inconclusive.
Cc1cc(C(=O)NCc2ccc3c(c2)OCO3)ccc1[N+](=O)[O-] was read as HCMV inh -12 and FMDV antiviral 35%.
Screening O=C1NC(=O)C(CCc2ccncc2)(CCc2ccncc2)C(=O)N1CCc1ccccc1 returned Lassa entry inh inconclusive, HCMV inh 4, Marburg entry inh inconclusive and FMDV antiviral 25%.
For O=C(NC(=O)c1ccccc1)NC1(C(F)(F)F)OCCO1 the results were Marburg entry inh -4%.
`CC(C)c1c(C(=O)N/N=C/c2ccc3c(c2)OCO3)nnn1-c1nonc1N` gave HCMV inh inconclusive and FMDV antiviral -3%.
`CN(C)S(=O)(=O)c1cccc(-c2csc(N/N=C/c3ccco3)n2)c1` gave Lassa entry inh -6%, HCMV inh -37, Marburg entry inh -26%[46.1 µM] and FMDV antiviral -20%.
COc1ccccc1NS(=O)(=O)c1ccc(-c2cnc(C3CC3)o2)cc1 was read as HCMV inh -13 and FMDV antiviral -24%.
`Cc1oc2ncn(C)c(=O)c2c1C(=O)N1CCN(c2ccccc2)CC1` gave Lassa entry inh 7%[46.1 µM], HCMV inh 0, Marburg entry inh 14%[46.1 µM] and FMDV antiviral 6%.
CCOc1ccc(-c2cc(C(=O)NCCCn3ccnc3)c3cc(Br)ccc3n2)cc1 was read as Lassa entry inh inconclusive, HCMV inh -77*, Marburg entry inh inconclusive and FMDV antiviral inconclusive.
`CN(C)c1ccc(C=C2C(=O)NC(=O)NC2=O)cc1[N+](=O)[O-]` gave Lassa entry inh -4%, HCMV inh -17, Marburg entry inh 20%[46.1 µM] and FMDV antiviral -13%.
Screening CCOc1cc2[nH]c(=O)n(CCC(=O)N3CCN(c4ccccc4)CC3)c(=O)c2cc1OCC returned Lassa entry inh 15%[46.1 µM], HCMV inh -2 and FMDV antiviral -21%.
`CN(C)c1ccc(CNc2nc3cc(-c4ccc(F)cc4)sc3c(=O)n2C)cc1` gave HCMV inh -86* and FMDV antiviral 0%.
`COc1ccc(NC(=O)CSc2nc3ccccc3c3nc4ccccc4n23)cc1` gave Lassa entry inh -18%, HCMV inh 21, Marburg entry inh inconclusive and FMDV antiviral 7%.
`CCCCOc1ccc(C(C)NC(=O)c2cccc(Nc3nc4ccccc4n4nnnc34)c2)cc1` (stereo not given) gave Lassa entry inh 0%[46.1 µM], HCMV inh -98* and FMDV antiviral -18%.
For O=C1CCC(=O)N1c1ccccc1-c1ccccc1 the results were Lassa entry inh inconclusive, HCMV inh 34, Marburg entry inh -3% and FMDV antiviral -14%.
CC(=O)Nc1cncc(-c2ccccc2F)n1 was read as HCMV inh -96* and FMDV antiviral -20%.
`O=C1c2ccccc2-c2n[nH]c(=O)c3ccc(N4CCCCC4)c1c23` gave Lassa entry inh -27%, HCMV inh -62*, Marburg entry inh -26%[46.1 µM] and FMDV antiviral inconclusive.
Screening COc1ccc(-c2c(C#Cc3ccsc3)c3cc(-c4ccc5c(c4)OCCO5)ccc3n2C)cc1 returned HCMV inh -3 and FMDV antiviral -18%.
`O=C(N/N=C/c1ccccn1)c1cc(-c2ccc(Br)cc2)nc2ccccc12` gave Lassa entry inh inconclusive, HCMV inh -100*, Marburg entry inh inconclusive and FMDV antiviral -12%.
`CCOC(=O)C1(Cc2ccccc2C(F)(F)F)CCN(C2CCN(C(C)C)CC2)CC1` gave Lassa entry inh inconclusive, HCMV inh -69*, Marburg entry inh 7.3µM* and FMDV antiviral -9%.
COc1ccc(S(=O)(=O)NC2CC(C)(C)NC(C)(C)C2)cc1 was read as HCMV inh -27 and FMDV antiviral -9%.
For COc1cc(CN2CCN(S(=O)(=O)c3ccc(NC(C)=O)cc3)CC2)cc(OC)c1OC the results were Lassa entry inh -2%[46.1 µM], HCMV inh -106* and FMDV antiviral -15%.
`CCOC(=O)/C(=N\Nc1ccccc1[N+](=O)[O-])c1csc(N)n1` gave HCMV inh -65* and FMDV antiviral -31%.
COc1ccc2sc(N(Cc3cccnc3)C(=O)c3ccc4c(c3)OCCO4)nc2c1 was read as Lassa entry inh inconclusive, HCMV inh -90* and FMDV antiviral inconclusive.
CC1(C)Cc2cccc(OCC(=O)NC3CC3)c2O1 was read as Lassa entry inh 22%, HCMV inh 43, Marburg entry inh -1% and FMDV antiviral -8%.
For COc1ccc(S[C@]2(c3nc(C)no3)CC(=O)N(c3ccccc3)[C@@H]2c2ccc(OC)cc2)cc1 the results were HCMV inh -28.
COc1ccc(CCN2C(=O)CSC2=S)cc1OC was read as Lassa entry inh inconclusive, HCMV inh -101*, Marburg entry inh inconclusive and FMDV antiviral 7%.
`CC(C)(C)c1ccc(/C=C2\Oc3cc(O)ccc3C2=O)cc1` gave Lassa entry inh inconclusive, HCMV inh -92*, Marburg entry inh inconclusive and FMDV antiviral 1%.
`Cc1nc2ccc(Br)cn2c1NC(C)(C)C` gave Lassa entry inh 1%, HCMV inh -35, Marburg entry inh 1% and FMDV antiviral -4%.
`COc1ccc(-c2cc3c(c4c2ccn4C)C2CCC3C2)cc1OC` (stereo not given) gave HCMV inh -60*, Marburg entry inh inconclusive and FMDV antiviral -22%.
C=C1C(=O)OC2CC3(C)OC3CCC(C)=CC(OC(C)=O)C12 (stereo not given) was read as Lassa entry inh inconclusive, HCMV inh 0, Marburg entry inh inconclusive and FMDV antiviral 35µM*.
For C=C1C(=O)[C@@]23[C@H](O)C[C@@H]4C(C)(C)CC[C@H](O)[C@@]4(C)[C@@H]2CC[C@@H]1[C@H]3O the results were Lassa entry inh 10µM*, HCMV inh -97*, Marburg entry inh inconclusive and FMDV antiviral inconclusive.
